# Experimental data: PubChem BioAssay AID686979 (National Center for Advancing Translational Sciences (NCATS), 2013)
# In all, about 420,000 compounds went through this assay and about 50,000 (12%) were called active. Roughly 26% stayed inconclusive and do not appear here. The call rests on the fitted dose curve; in most records, active means well fitted inhibition curve with a large enough effect; inconclusive means small, poorly fitted or top-dose-only effect; inactive means flat fitted curve, though single readings scatter. What follows is part of a selection rich in actives, with near analogues and random picks from the rest. A call without a number means that no potency is given here.
# Assay: qHTS for Inhibitors of human tyrosyl-DNA phosphodiesterase 1 (TDP1): qHTS in cells in presence of CPT; further: nearly all actives have a fitted effect of over 55% in size
# Conditions: chicken DT40 Tdp1-/-;hTDP1 cells + 20 nM CPT, ATP luminescence, 48 h; series mostly up to 46.2 µM
# In short: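 Cell growth measured by CellTiter-Glo luminescence after a minimum 48 h, 37 C compound exposure with 20 nM CPT in Tdp1-knockout DT40 cells stably expressing hTDP1, seeded 400/well; qHTS titration format.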
# Potency means the concentration at half of the fitted maximal effect.
row,Structure (SMILES),Potency
1,Cc1cc(C(=O)NCCc2ccc(Cl)cc2)c(C)o1,inactive
2,CC1CCN(S(=O)(=O)c2ccc3c(c2)n(C)c(=O)n3C)CC1,inactive
3,O=C(CCCCn1c(=O)c2ccccc2n(CC(=O)Nc2cccc(C(F)(F)F)c2)c1=O)NCc1ccc2c(c1)OCO2,18.4 µM (active)
4,Cc1ccnc(N2CCCC(C(=O)Nc3cc(F)ccc3C)C2)n1 (stereo not drawn),inactive
5,CCCC1(C(=O)OC)NC(c2ccco2)C2C(=O)N(C)C(=O)C21 (stereo not drawn),inactive
6,CC(=O)N1CCC(N(C(=O)Nc2ccc(Cl)cc2)C(C)C)CC1,inactive
7,COc1ccc(C(=O)C2CCCN(S(=O)(=O)c3cccc(C)c3)C2)c(C)c1 (stereo not drawn),16.4 µM (active)
8,CCC(=O)Nc1ccc2c(c1)nc(CCN1CCN(c3ccccn3)CC1)n2C,inactive
9,COC(=O)c1ccc2nc(-c3ccc(C)cc3)c(Cc3ccc(OC)cc3C)n2c1,23.1 µM (active)
10,O=C(NCC1CCCO1)c1ccc2ccccc2n1 (stereo not drawn),inactive
11,CCCc1nc2c(c(=O)c3ccccc3n2C)c(=O)n1C1CCCCCC1,18.4 µM (active)
12,CNS(=O)(=O)c1ccc2c(c1)[nH]c(=S)n2C,inactive
13,COc1ccc(/C=N/N=C2/C(=O)Nc3ccccc32)cc1O,inactive
14,CCOC(=O)c1c(C)[nH]c(C2=NNC(=NC(C)COC)SC2)c1C (stereo not drawn),20.6 µM (active)
15,CCCCC(=O)N/N=C(\C)CC(=O)Nc1cc(Cl)ccc1OC,inactive
16,O=C(COC(=O)c1cccc(Cl)c1)Nc1ccc2[nH]c(=O)[nH]c2c1,inactive
17,O=C1CCC(C(=O)OCC(=O)Nc2ccc(OC(F)F)cc2)=NN1,inactive
18,Cc1cccc(NC(=O)c2nnn(-c3cccc(C(F)(F)F)c3)c2N)c1,inactive
19,COc1cc(SC)ccc1C(=O)NCCOc1ccccc1Cl,inactive
20,C=CCOc1ccccc1NC(=O)CN1C(=O)CNC1=O,inactive
21,CC(=O)Nc1ccc(NC(=O)CN2CCCC(C)C2)c(Cl)c1 (stereo not drawn),inactive
22,O=C(O)c1ccccc1/C=N/Nc1ccc(S(=O)(=O)Nc2ccc(Cl)cc2)cc1[N+](=O)[O-],inactive
23,C[C@H](NC(=O)c1nc[nH]c1C(=O)NCC(=O)OC(C)(C)C)c1ccccc1,inactive
24,CS(=O)(=O)Nc1ccc(C(=O)N2CCCC2)cc1,inactive
25,Cn1c(SCC(=O)N2CCCc3ccccc32)nc2ccccc2c1=O,7.31 µM (active)
26,Cc1ccc2c(c1)C1CN(C)CCC1N2C(=O)c1ccccc1NS(=O)(=O)c1ccc(F)cc1C (stereo not drawn),inactive

row,Structure (SMILES),Potency
1,Cc1ccccc1OS(=O)(=O)c1cccc([N+](=O)[O-])c1,inactive
2,CS(=O)(=O)N1CCN(CC(=O)NC2CCCC2)CC1,inactive
3,CCn1c(SCC(=O)Nc2ccc3c(c2)OCCO3)nnc1-c1ccncc1,inactive
4,O=C(c1cn(-c2ccccc2)nc1-c1cccnc1)N1CCCCC1,inactive
5,Cc1cc(C(=O)COc2ccccc2Cl)c(C)n1C1CC1,13 µM (active)
6,COc1ccc(N2CCN(c3ccc([N+](=O)[O-])cc3Cl)CC2)cc1,inactive
7,COc1cccc(N(CC(=O)NCc2ccccc2)C(=O)CCC(=O)Nc2nccs2)c1,inactive
8,COc1ccc(NC(=O)N(C)C[C@H]2Oc3ccc(NC(=O)C4CC4)cc3C(=O)N([C@H](C)CO)C[C@@H]2C)cc1,inactive
9,CSc1ccc(CNC(=O)C2(C)CCCN2C)cc1 (stereo not drawn),inactive
10,CC(C)CCn1cnc2c1c(=O)n(CC(=O)NC(N)=O)c(=O)n2Cc1ccccc1,inactive
11,CC(NC(=O)C(C)(C)C)C(c1cccs1)N1CCN(Cc2ccccc2)CC1 (stereo not drawn),20.6 µM (active)
12,Nc1ccccc1-c1nc2ccncc2[nH]1,inactive
13,C[C@H](CO)N1C[C@H](C)[C@H](CN(C)C(=O)Nc2ccc3c(c2)OCO3)Oc2ncc(Br)cc2C1=O,inactive
14,Cc1c(CC(=O)NCCCCCC(=O)O)c(=O)oc2cc3occ(-c4ccccc4)c3cc12,inactive
15,COc1ccc(OCc2n[nH]c(=S)n2N)cc1,18.4 µM (active)
16,Cn1c(CCC(=O)Nc2ccccc2F)nnc1SCC(=O)Nc1ccccc1Cl,inactive
17,O=C(N/N=C\c1cccnc1)c1cc(-c2ccccc2)nc2c(Cl)cccc12,10.3 µM (active)
18,Cc1c(O)cc2c(c1C)O[C@](C)(CCC[C@H](C)CCC[C@H](C)CCCC(C)C)CC2,inactive
19,CCOC(=O)C=Cc1ccc(C(=O)OCC)[nH]1,13 µM (active)
20,Cc1noc(C)c1-c1nc(Nc2ccccc2)c2ccccc2n1,inactive
21,COc1ccc(NC(=O)c2ccco2)cc1NC(=O)c1ccc(C#N)cc1F,inactive
22,CCOC(=O)NC(=O)CSc1nnc(SCCC(=O)O)s1,inactive
23,O=C(CSc1nc2ccccc2s1)Nc1ccc(C(=O)O)cc1,inactive
24,Cc1ccc(S(=O)(=O)N/N=C\c2cc3c(cc2[N+](=O)[O-])OCO3)cc1,10.3 µM (active)
25,Cc1onc(-c2ccccc2)c1-c1nnc(COC(=O)c2ccc(N(C)C)cc2)o1,20.6 µM (active)
26,COc1ccc(C(=O)CC(=O)c2ccc(C)cc2)c(O)c1,4.61 µM (active)

row,Structure (SMILES),Potency
1,S=c1[nH]nc(-c2cccnc2)n1/N=C/C(Cl)=C\c1ccccc1,20.6 µM (active)
2,O=C1c2ccccc2C(=O)N1c1ccc(S(=O)(=O)N2CCOCC2)c2ccccc12,inactive
3,CN(CC(=O)NCCc1ccccc1)S(=O)(=O)c1cnc[nH]1,inactive
4,COc1cc(/C=N/Nc2nc3ccccc3s2)ccc1O,1.46 µM (active)
5,COc1ccc(Cl)cc1N(CC(=O)N/N=C/c1ccc(OCC(N)=O)cc1)S(C)(=O)=O,inactive
6,O=C(O)CN(Cc1ccco1)S(=O)(=O)c1ccc(F)cc1,inactive
7,COc1cc(OC)c(NC(=O)c2cc(S(=O)(=O)N3CCCC3)cn2C)cc1Cl,inactive
8,N#Cc1c(-c2ccccc2)c(-c2ccccc2)n[nH]c1=O,inactive
9,Cc1cc([N+](=O)[O-])c(NC2CCCCC2)c([N+](=O)[O-])c1,inactive
10,CC(NC(=O)Cn1cc(C(F)(F)F)cc(Cl)c1=O)c1ccccc1 (stereo not drawn),inactive
11,Cn1c(N)c(C(=O)COC(=O)/C=C/c2cccc(C(F)(F)F)c2)c(=O)n(C)c1=O,inactive
12,CCCOc1ccc(C(=O)CCC(=O)OC(C)C(=O)Nc2ccc(NC(C)=O)cc2)cc1 (stereo not drawn),inactive
13,Cc1ccc(NC(=O)C(=O)NCC(c2cccnc2)N2CCOCC2)cc1 (stereo not drawn),inactive
14,CC1CN(Cc2ccccc2)C(=S)NC1=O (stereo not drawn),inactive
15,O=C(COC(=O)Cc1ccccc1F)NCCc1ccccc1,inactive
16,Cc1ccc(S(=O)(=O)N(C)C)cc1NC(=O)c1ccccc1Br,inactive
17,CC(C)NC(=O)N1CC[C@@]2(CCCN(C(=O)c3cccc(F)c3)C2)C1,inactive
18,COc1ccc(Cc2nnc(NC(=O)c3ccc(OC)cc3OC)s2)cc1,inactive
19,CC1OC(OCC2OC(Oc3c(-c4ccc(O)c(O)c4)oc4cc(O)cc(O)c4c3=O)C(O)C(O)C2O)[C@@H](O)C(O)C1O (stereo partly drawn),inactive
20,NC(=O)C(=O)N/N=C/c1ccc([N+](=O)[O-])o1,10.6 µM (active)
21,COC(=O)c1ccc(/C=N/NC(=O)C(=O)N2CCCCCC2)cc1,inactive
22,CC(OC(=O)c1cc2ccccc2o1)C(=O)Nc1ccc(N2CCOCC2)cc1 (stereo not drawn),inactive
23,CC(/C=C/C1(O)C(C)CC(=O)CC1(C)C)OC1OC(CO)C(O)C(O)C1O (stereo not drawn),inactive
24,NC(=O)C1CCCN(CC(=O)N2CCN(c3ccccc3)CC2)C1 (stereo not drawn),inactive
25,COc1ccc(C(=O)COC(=O)c2c(C)noc2C)cc1Cl,inactive
26,CCCCOc1ccc(C(=O)NN2CCN(C)CC2)cc1,inactive

row,Structure (SMILES),Potency
1,COC(=O)C[C@H]1C=C[C@@H](NS(=O)(=O)c2ccc(C)cc2)[C@@H](CO)O1,inactive
2,CCc1nc2c(cnn2-c2ccc(C)cc2)c(=O)n1-c1ccc(C)cc1,inactive
3,CCOC(=O)c1ccc(NC(=S)Nc2cc(C)cc(C)n2)cc1,inactive
4,COc1ccc(C(=O)Nc2c(N)nc(SCC(=O)Nc3ccc(C(C)=O)cc3)[nH]c2=O)cc1,inactive
5,Cc1c(Cl)cccc1NC(=S)N(Cc1ccccc1)Cc1cccnc1,inactive
6,Cc1cccc(C)c1-n1nnnc1C1(C)CCC(=O)N1CCOc1ccccc1 (stereo not drawn),inactive
7,C=CCOc1ccc(/C=C/C(=O)OCC(=O)NC2CCCCCC2)cc1,inactive
8,CC=CCn1c(SCCCc2ccccc2)nc2c1c(=O)[nH]c(=O)n2C,20.6 µM (active)
9,COc1ccccc1Oc1ccc(N2CC(C(=O)OCC(=O)c3ccc(F)cc3)CC2=O)cc1 (stereo not drawn),inactive
10,COc1ccc(NC(=O)C2COc3ccccc3O2)cc1 (stereo not drawn),inactive
11,COc1ccc(Cl)cc1NC(=O)c1oc(C)nc1C,inactive
12,O=S(=O)(Oc1ccccc1C(=S)N1CCOCC1)c1ccc(Cl)cc1,16.4 µM (active)
13,CCCCCOc1ccc(/C=C/C(=O)NCCc2nc3ccccc3[nH]2)cc1OC,16.4 µM (active)
14,Cc1cc(C)c(NC(=O)CSc2nc3nccnc3c(=O)n2CCc2c[nH]c3ccccc23)c(C)c1,inactive
15,COCCCn1cc(CN2CC(N(C)C)CS2(=O)=O)nn1 (stereo not drawn),inactive
16,O=C(Nc1cccc(Br)c1)C1CC(=O)N(C2CCCC2)C1 (stereo not drawn),inactive
17,COc1ccc(-n2nnnc2SCC(=O)Nc2ccccc2)cc1,inactive
18,O=C(CCC(=O)N/N=C/c1ccc(Br)o1)N/N=C/c1ccc(Br)o1,inactive
19,Cc1ccc(NC(=O)c2oc3ccccc3c2C)c([N+](=O)[O-])c1,inactive
20,COc1cc2ccccc2cc1C(=O)N1CCOCC1,inactive
21,CCOc1ccc(NC(=S)N2CCC(NC(=O)c3ccccc3)CC2)cc1,inactive
22,COCCCn1c(SCC(=O)NC2CCCC2)nnc1-c1ccccc1,inactive
23,COc1cc2c(-c3ccc4c(c3)OCO4)c(-c3ccsc3)oc(=O)c2cc1OC,16.4 µM (active)
24,C/C(=N\NC(=O)C1(C)CC1(Br)Br)c1ccc(C)cc1C (stereo not drawn),inactive
25,CCOC(CNC(=O)C(=O)NCC(c1ccco1)N1CCN(c2ccc(OC)cc2)CC1)OCC (stereo not drawn),inactive
